Among the data in PubChem BioAssay (NCI) are growth values, retold here.

About 83,000 compounds went through this panel and 20% of them were active in at least one assay; those are over-represented in the sample as a whole.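 How to read the values: 0–100, growth inhibition (40 = 60% inhibited); 0, no net growth; -100 to 0, cell death (-40 = 40% of starting cells died; -100 = all dead).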 A number with no mark means an inactive call. Activity calls are given as the source filed them. Rule for the calls: active = growth percent below 10; inactive = the rest.

Test systems include NCI-H23 lung; NCI-H226 lung; NCI-H322M lung; HOP-62 NSCLC; NCI-H460 lung; HOP-92 NSCLC; NCI-H522 lung; A549/ATCC NSCLC; 786-0 renal; COLO 205 colon.
Holding throughout (experiment): NCI-60 one-dose screen, 48 h (100 = growth as untreated, 0 = no growth, -100 = all killed)
Conditions in all cases: 10 µM unless noted

`Nc1c(C(=O)Nc2cccc3ccccc23)sc2nc3c(cc12)CCCC3`: the growth in the experiment on NCI-H23 lung is 23.1%; in the experiment with NCI-H226 lung, 63.1%; with NCI-H322M lung, 51.7%; with HOP-62 NSCLC, 29.9%; in the experiment with NCI-H460 lung, 16.4%; in the experiment on HOP-92 NSCLC it was 44%. For the same molecule, the growth in the experiment with NCI-H522 lung was 11.7%; with A549/ATCC NSCLC it was 17.8%; in the experiment with 786-0 renal, 34.7%; in the experiment on COLO 205 colon, -3.36% (active).
For the molecule `Nc1ccccc1NC(=O)c1ccc(CN2CCC/C(=C\c3ccccn3)C2=O)cc1`, the growth in the experiment on NCI-H23 lung was 29.3%; with NCI-H226 lung, 52.8%; in the experiment on NCI-H322M lung it was 39.8%; with HOP-62 NSCLC, 41.8%; in the experiment with NCI-H460 lung, 17.9%; with HOP-92 NSCLC, 46%. Also, the growth in the experiment with NCI-H522 lung was 21.1%; in the experiment with A549/ATCC NSCLC, 26.2%; with 786-0 renal, 44.5%; with COLO 205 colon, 1.53% (active).
With `COc1cc2c(cc1OC)C(=O)/C(=C/c1cc(-c3ccc4c(c3)OCO4)n[nH]1)C2`, the growth with NCI-H23 lung was 22.4%; in the experiment with NCI-H226 lung it was 47.1%; in the experiment with NCI-H322M lung, -5.69% (active); in the experiment with HOP-62 NSCLC it was -52.5% (active); in the experiment on NCI-H460 lung it was -82.2% (active); with HOP-92 NSCLC, -4.09% (active). For the same molecule, the growth is -63.6% (active) in the experiment on NCI-H522 lung, 27.8% in the experiment with A549/ATCC NSCLC, -89.8% (active) in the experiment with 786-0 renal and 7.58% (active) with COLO 205 colon.
As to `Cc1ccsc1-c1ccc2c(c1)COC2(CCCN(C)C)c1ccc(F)cc1` (stereo not given), the growth in the experiment with NCI-H23 lung is 70.6%; with NCI-H226 lung, 93%; in the experiment with NCI-H322M lung it was 68.5%; in the experiment with HOP-62 NSCLC it was 69.4%; in the experiment with NCI-H460 lung it was 10.3%; in the experiment on HOP-92 NSCLC, 41.6%. In addition, the growth was 55.1% with NCI-H522 lung, 45.9% in the experiment on A549/ATCC NSCLC, 63.8% with 786-0 renal and -43.9% (active) with COLO 205 colon.
In the case of `Cc1ccc(Nc2c(C(N)=O)cnc3ccc(S(=O)(=O)Nc4cc(C)on4)cc23)cc1`, the growth with NCI-H23 lung was 95.1%; in the experiment with NCI-H226 lung it was 95%; in the experiment with NCI-H322M lung it was 95.8%; with HOP-62 NSCLC it was 89.8%; in the experiment on NCI-H460 lung, 103%; in the experiment on HOP-92 NSCLC, 84.1%. Further, the growth in the experiment on NCI-H522 lung is 92.2%; in the experiment on A549/ATCC NSCLC it was 103%; in the experiment on 786-0 renal it was 106%; in the experiment with COLO 205 colon, 101%.
On to `O=C(NO)c1ccc(Cn2c(=O)n(-c3ccccc3)c(=O)c3ccccc32)cc1`, for which the growth was -38.7% (active) in the experiment on NCI-H23 lung; 41.3% with NCI-H226 lung; 38.8% in the experiment with NCI-H322M lung; 29.3% in the experiment with HOP-62 NSCLC; 39% with NCI-H460 lung; 48.4% with HOP-92 NSCLC. Also, the growth in the experiment with NCI-H522 lung was -21.7% (active); in the experiment on A549/ATCC NSCLC it was 37.7%; in the experiment with 786-0 renal it was 71%; in the experiment with COLO 205 colon, -62.4% (active).
As for `O=c1[nH]c2c3ccncc3cc(-c3cccc(Cl)c3)c2c2cnccc12`, the growth with NCI-H23 lung is 50.8%; in the experiment on NCI-H226 lung it was 29.6%; in the experiment on NCI-H322M lung it was 56.2%; in the experiment on HOP-62 NSCLC, 0.205% (active); in the experiment with NCI-H460 lung it was 5.33% (active); in the experiment on HOP-92 NSCLC, 5.61% (active). Further, the growth in the experiment on NCI-H522 lung was 53.7%; in the experiment with A549/ATCC NSCLC, 27.4%; with 786-0 renal it was 17.4%; in the experiment on COLO 205 colon, 25.4%.
For the molecule `CN1CCN(c2ccc3nc(-c4[nH]ncc4Nc4ncnc5[nH]ccc45)[nH]c3c2)CC1`, the growth in the experiment with NCI-H23 lung is -1.38% (active); in the experiment with NCI-H226 lung, -10.2% (active); in the experiment on NCI-H322M lung it was 1.88% (active); in the experiment on HOP-62 NSCLC, -0.445% (active); in the experiment on NCI-H460 lung, 21%; in the experiment on HOP-92 NSCLC, 26.9%. Also, the growth was -4.39% (active) in the experiment on NCI-H522 lung, 24% in the experiment on A549/ATCC NSCLC, 2.96% (active) in the experiment with 786-0 renal and -59.8% (active) in the experiment on COLO 205 colon.
Turning to `CN1CCN(CCOc2ccc(-c3cnc4c(-c5ccccc5F)cnn4c3)cc2)CC1`, the growth in the experiment with NCI-H23 lung was 46.5%; in the experiment with NCI-H226 lung, 105%; in the experiment with NCI-H322M lung it was 57.9%; in the experiment on HOP-62 NSCLC, 64.7%; in the experiment on NCI-H460 lung it was -63.3% (active); in the experiment with HOP-92 NSCLC it was 2.22% (active). In addition, the growth in the experiment with NCI-H522 lung is 66.8%; in the experiment on A549/ATCC NSCLC, 22.4%; with 786-0 renal, -73.5% (active); in the experiment with COLO 205 colon it was -79.3% (active).
For the molecule `Clc1ccccc1-c1nc(Nc2nc3ccccc3s2)nc(C(Cl)(Cl)Cl)n1`, the growth in the experiment on NCI-H23 lung is 76.4%; in the experiment with NCI-H226 lung it was 95%; with NCI-H322M lung, 24.6%; with HOP-62 NSCLC, 40.5%; in the experiment on NCI-H460 lung, 1.36% (active); with HOP-92 NSCLC, 55.6%. In addition, the growth with NCI-H522 lung was 88.4%; with A549/ATCC NSCLC it was 18%; in the experiment with 786-0 renal, 75.8%; with COLO 205 colon, 10.9%.
In the case of `COc1ccc(-c2cc(-c3cccs3)n(N=O)c(=O)c2C#N)cc1`, the growth in the experiment with NCI-H23 lung is 89.1%; in the experiment on NCI-H226 lung, 99.8%; in the experiment on NCI-H322M lung, 106%; with HOP-62 NSCLC it was 93.8%; in the experiment with NCI-H460 lung it was 102%; with HOP-92 NSCLC it was 63.8%. Also, the growth is 93% in the experiment on NCI-H522 lung, 100% in the experiment on A549/ATCC NSCLC, 93.5% with 786-0 renal and 119% with COLO 205 colon.
For the molecule `[B-][N+](CC)(CC)c1ccccc1`, the growth is 105% in the experiment on NCI-H23 lung; 106% in the experiment with NCI-H226 lung; 96.9% in the experiment on NCI-H322M lung; 101% with HOP-62 NSCLC; 110% with NCI-H460 lung; 81.9% with HOP-92 NSCLC. The growth with NCI-H522 lung is 96.5%; in the experiment on A549/ATCC NSCLC it was 102%; in the experiment on 786-0 renal it was 105%; in the experiment on COLO 205 colon it was 102%.
For the molecule `Cc1ccc(-c2nc([P+](c3ccccc3)(c3ccccc3)c3ccccc3)c(N3C[C@H]4C[C@H](C3)c3cccc(=O)n3C4)o2)cc1`, the growth in the experiment on NCI-H23 lung is 82.3%; with NCI-H226 lung, 108%; in the experiment on NCI-H322M lung, 94.3%; in the experiment with HOP-62 NSCLC, 90.4%; in the experiment on NCI-H460 lung it was 105%; in the experiment with HOP-92 NSCLC, 62.6%. In addition, the growth with NCI-H522 lung is 74.3%; in the experiment on A549/ATCC NSCLC, 99.1%; in the experiment on 786-0 renal it was 97.1%; with COLO 205 colon, 48.9%.
